Source: PubChem BioAssay (NCI)
About 83,000 compounds went through this panel and 20% of them were active in at least one assay; those are over-represented in the sample as a whole.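 Activity criterion: percent growth below 10, measured after cells in 96-well plates were exposed to a single compound concentration for 48 hours.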 Values without a mark were called inactive. The source made the active and inactive calls.

Tests used:
Assay in all cases: NCI-60 one-dose screen, 48 h (100 = growth as untreated, 0 = no growth, -100 = all killed)
NCI-H226 lung = conditions: 10 µM unless noted
NCI-H322M lung = conditions: 10 µM unless noted
HOP-62 NSCLC = conditions: 10 µM unless noted
SNB-19 CNS = conditions: 10 µM unless noted
U251 CNS = conditions: 10 µM unless noted
TK-10 renal = conditions: 10 µM unless noted
SR leukemia = conditions: 10 µM
RPMI-8226 leukemia = conditions: 10 µM unless noted
IGROV1 ovarian = conditions: 10 µM
HS 578T breast = conditions: 10 µM unless noted
T-47D breast = conditions: 10 µM unless noted
BT-549 breast = conditions: 10 µM
MCF7 breast = conditions: 10 µM unless noted
HCC-2998 colon = conditions: 10 µM unless noted
HOP-92 NSCLC = conditions: 10 µM unless noted
NCI-H522 lung = conditions: 10 µM unless noted
EKVX NSCLC = conditions: 10 µM unless noted
CCRF-CEM leukemia = conditions: 10 µM unless noted
SK-OV-3 ovarian = conditions: 10 µM unless noted

| SMILES | growth (NCI-H226 lung) | growth (NCI-H322M lung) | growth (HOP-62 NSCLC) | growth (SNB-19 CNS) | growth (U251 CNS) | growth (TK-10 renal) | growth (SR leukemia) | growth (RPMI-8226 leukemia) | growth (IGROV1 ovarian) | growth (HS 578T breast) | growth (T-47D breast) | growth (BT-549 breast) | growth (MCF7 breast) | growth (HCC-2998 colon) | growth (HOP-92 NSCLC) [%] | growth (NCI-H522 lung) | growth (EKVX NSCLC) [%] | growth (CCRF-CEM leukemia) [%] | growth (SK-OV-3 ovarian) |
| --- | --- | --- | --- | --- | --- | --- | --- | --- | --- | --- | --- | --- | --- | --- | --- | --- | --- | --- | --- |
| CC(=O)[O][Hg][c]1nc2c(c(=O)n(C)c(=O)n2C)n1C | 108% | 95.7% | 120% | 98.2% | 88.3% | 110% | 41.3% | 102% | 81% | 105% | 88.8% | 111% | 73.3% | 131% |  |  |  |  |  |
| C=CC(=O)NC(O)C(Cl)(Cl)Cl (centres undefined) | 112% | 85% | 104% | 105% | 102% | 95.9% | 90.8% | 102% | 98.1% | 120% |  | 97.5% | 105% | 104% |  |  |  |  |  |
| CC(=O)Nc1ccc(C=C2C(=O)NC(=O)NC2=O)cc1 | 101% | 104% | 103% | 98.4% | 103% | 107% |  | 98.3% | 107% |  | 106% | 112% | 94% | 104% | 91.5 | 104% | 106 | 86.1 | 105% |
| COc1ccc(-c2ccc(OC)c(OC)c2OC)cc1 | 86.7% | 36% | 26.9% | 38.9% | 22.9% | 16.2% | 16.9% |  | 37.1% |  | 27% | 20.2% | 19.3% | 23.7% |  |  | 52.4 | 10.1 | 7.71% (active) |
| COC(=O)C(=[N+]=[N-])C(=O)OC | 99.2% | 103% |  |  | 104% | 92.5% | 100% | 96.4% | 110% | 121% | 109% |  | 88.3% | 108% | 82.9 | 94% |  | 61.4 | 101% |
| COC(=O)C1CC2c3ccccc3C1c1ccccc12 (centres undefined) | 92.3% | 98.8% | 91.3% | 117% | 101% | 107% | 93.9% |  | 96.6% |  | 102% | 120% | 96.5% | 107% |  |  |  | 83.4 | 99.1% |
| O=C(O)C1[O][Sb][O]C1C(=O)O (centres undefined) | 93.9% | 101% | 109% |  | 102% | 101% | 70% | 99.3% | 81.8% | 101% |  | 84.6% | 92% | 106% |  |  |  |  | 102% |
| O=C(NCc1ccc([N+](=O)[O-])cc1)Nc1ccc(S(=O)(=O)F)cc1 | 63.7% | 88.3% | 70.5% |  | 85.7% | 78.1% |  | 68.9% | 94.8% |  | 57% | 94.9% | 83.7% | 99.2% |  |  |  | 81.4 | 94.9% |
| c1ccc([As]=[As]c2ccccc2)cc1 (centres undefined) | 5.17% (active) | -40.5% (active) | -54.4% (active) | 20.5% |  | -86% (active) | -47.5% (active) | -47.4% (active) | -84.1% (active) | 37.8% | -73.1% (active) | -96.5% (active) | -76.2% (active) | 0.927% (active) |  |  |  |  | 27.5% |
| OB([O][Hg][c]1ccccc1)[O][Hg][c]1ccccc1 | 54.9% | -22.4% (active) | -90.3% (active) | 5.87% (active) | -82.4% (active) | -94.5% (active) | -15.2% (active) |  | -54.3% (active) | -5.59% (active) | -42.4% (active) | -91.5% (active) |  |  |  |  |  |  | -62.7% (active) |
| CCC(C)[C@H]1O[C@]2(C=C[C@@H]1C)C[C@@H]1C[C@@H](C/C=C(\C)[C@@H](OC3C[C@H](OC)C(O[C@H]4C[C@H](OC)[C@@H](O)[C@H](C)O4)[C@H](C)O3)[C@@H](C)/C=C/C=C3\CO[C@@H]4[C@H](O)C(C)=C[C@@H](C(=O)O1)[C@]34O)O2 (some centres undefined) | -15.6% (active) | 25.7% | -6% (active) |  | -16% (active) | 13.7% | -28.1% (active) |  | 13% | -13% (active) | 0.0336% (active) | -39.1% (active) | 10.4% | -49% (active) |  | -28.8% (active) | 14.6 |  |  |
